This excerpt belongs to a sample that is enriched for hits.
Pf Dd2 inh: Plasmodium falciparum Dd2 growth inhibition | P. falciparum Dd2 growth, SYBR Green, 72 h | Potency, µM (doses to about 28.9 µM), most hits filed as inhibitors | 4.3% of 120,000 active; active = well fitted inhibition curve with a large enough effect; note: nearly all actives have a fitted effect of over 65% in size
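Infected erythrocytes (Dd2, 0.3% parasitemia, 2.5% hematocrit final) are added to compound in RPMI-1640/Albumax II medium, grown 72 h at 37C in low oxygen, then lysed with saponin/Triton-X containing SYBR Green and read by fluorescence.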
Large screens that a line does not name were inactive.

O=C(Nc1ccc(F)cc1)c1cccn2cncc12	Pf Dd2 inh 16µM
Cc1ccc(Nc2sc(C(=O)c3ccccc3)c(N)c2C(=O)NC(C)C)cc1	none
Cc1cccc(N(CC(=O)NCCSCc2cccc(Cl)c2)S(=O)(=O)c2ccccc2)c1C	none
CCN(CC)c1ccc2cc(-c3nc(-c4cc(OC)c(OC)c(OC)c4)no3)c(=O)oc2c1	none
Cc1cc(C)c(CNC(=O)c2cc(-c3ccc(CN(C)C)cc3)cc3ncn(C)c23)c(=O)[nH]1	none

From PubChem
